# In the supplement of paper PMC7156485:
# ± gives the standard deviation of the averaged measurements.
# Assays:
# Details in all cases: concentration: 10 µM; 24 h
# HCC1569 [1] = assay: cell number relative to DMSO (% of DMSO); higher = more cells (less growth inhibition / toxicity)
# Procedure, shortened: (§1)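 In 384-well plates holding 800 HCC1569 or TDF cells per well in RPMI with 10% FBS, compounds were tested at 10 µM for 24 h at 37 °C in triplicate. Fixation used 3.7% formaldehyde. Staining used a rabbit anti-H1.0 antibody with an AlexaFluor 647 secondary, plus DAPI. Each value, H1.0 nuclear intensity or cell number, is a median of replicates shown as percent of the plate control, and HCC1569 values were smoothed for positional effects.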
# TDF [2] = assay: as above
# Procedure, shortened: as §1
# TDF [3] = assay: H1.0 immunofluorescence intensity relative to DMSO (% of DMSO); higher = stronger H1.0 induction, active = 120 or more
# Procedure, shortened: as §1
# HCC1569 [4] = assay: H1.0 immunofluorescence intensity relative to DMSO (% of DMSO); higher = stronger H1.0 induction, active = 140 or more
# Procedure, shortened: as §1
# 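Throughout, for H1.0 immunofluorescence intensity relative to DMSO: TDF is a line of transformed human dermal fibroblasts of mesenchymal origin.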
# 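Throughout, for cell number relative to DMSO: TDF denotes transformed human dermal fibroblasts of mesenchymal origin.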
SMILES,cell number (HCC1569 [1]),cell number (TDF [2]),H1.0 immunofluorescence intensity (TDF [3]),H1.0 immunofluorescence intensity (HCC1569 [4])
Nc1[nH]nc2nnc(-c3c(-c4ccccc4)nn4ccccc34)cc12,94.2,100,89.2 (inactive),117 (inactive)
Cn1c(=O)c2[nH]c(-c3ccc(S(=O)(=O)O)cc3)nc2n(C)c1=O [8-(p-Sulfophenyl)theophylline],101,109,93.8 (inactive),89 (inactive)
COC(=O)/C=C/c1cccc(N(Cc2ccc(-c3ccc(N(C)C)cc3)cc2)C(=O)C2CCCCC2)c1,91.5,95.9,90.7 (inactive),106 (inactive)
FC(F)(F)c1ccc(CNc2ccc(Cc3c[nH]c4ncccc34)cn2)cc1,75.5,74.9,108 (inactive),139 (inactive)
CN(C)CCC(c1ccc(Br)cc1)c1ccccn1.O=C(O)C=CC(=O)O (racemic),101,98.7,97.9 (inactive),94.6 (inactive)
CC(N)(Cc1ccc(O)cc1)C(=O)O (racemic) [DL-alpha-Methyl-p-tyrosine],103,117,114 (inactive),106 (inactive)
O=c1c2ccccc2nc2n1CCc1c-2[nH]c2ccccc12 [Rutaecarpine],102 ± 6.6,103.4 ± 0.87,94.9 (inactive),102 (inactive)
CC1(C)OC2CC3C4CC(F)C5=CC(=O)C=CC5(C)C4(F)C(O)CC3(C)C2(C(=O)CO)O1 (stereo unspecified) [Fluocinolone acetonide],101,96.3,88.2 (inactive),124 (inactive)
Br.Oc1ccc(C2CNCCc3c2cc(O)c(O)c3Cl)cc1 (stereo unspecified) [Fenoldopam bromide],103,100,86.4 (inactive),99.2 (inactive)
